# High-throughput results from PubChem.
# Mito fusion yeast = qHTS Assay for Small Molecule Inhibitors of Mitochondrial Division or Activators of Mitochondrial Fusion; S. cerevisiae fusion-defective mutant growth rescue, CellTiterGlo 48 h; Potency, µM (series often up to 46.1 µM), for the others: at the highest dose growth rescue (activation), usual class: activators; 320,000 tested, 0.23% active; AID 485298, 2010; also: potency is read from the fitted curve at half-maximal effect; % of control where 0% means no effect; nearly all actives have a fitted effect of over 45% in size
#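 Yeast fusion mutant, YPEG (non-fermentable carbon), compound, 48 h at 37C non-permissive; CellTiterGlo added, 10 min RT, luminescence read. Rescued growth = division inhibition.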
# ASM inhibitor = Inhibitors of Secretory Acid Sphingomyelinase (S-ASM): qHTS; Potency, µM (series often up to 57.5 µM), for inactives: top-dose activity change, negative = inhibition, usual class: inhibitors; AID 504937, 2011; Sphingomyelin phosphodiesterase (Homo sapiens), P17405; placental ASM, HMU-PC fluorogenic substrate, 60 min; 340,000 tested, 0.006% active; also: potency is read from the fitted curve at half-maximal effect
#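 Human placenta-derived ASM preincubated with compound 10 min at room temperature, then reacted with 9 uM (final) fluorogenic HMU-PC substrate for 60 min at 37 C. Stop solution raises pH to 10; fluorescence read at Ex 386/Em 447 nm.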
# RGS4 inh = Inhibitors of Regulator of G Protein Signaling (RGS) 4: qHTS; Regulator of G-protein signaling 4 (Homo sapiens), P49798; Transcreener GDP fluorescence polarization, RGS4-accelerated GTP hydrolysis; Potency, µM (doses to about 114 µM), inactives show top-dose activity change, negative = inhibition, actives largely listed as inhibitors; 390,000 tested, 0.039% active; AID 504845, 2011; also: potency is read from the fitted curve at half-maximal effect; % is scaled to controls: 0 for no effect and ±100 for the full control effect; nearly all actives have a fitted effect of over 75% in size
#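 MLSMR compounds (23 nl, pin-transferred) preincubated 10 min at room temperature with a 500nM (2x) first reagent, then RGS4 at 900nM (2x) plus Transcreener GDP mix added; fluorescence polarization (620/688 nm) read before and after 90 min at 30 °C.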
# LDHA block = qHTS assay for inhibitors of human lactate dehydrogenase | purified LDHA, NADH/diaphorase-resazurin fluorescence; hits give low values | activity change, % (values are at about 110 or 230 µM) | 480,000 tested, 0.15% active; in the data active = activity change below about -30%; inconclusive = mostly about -25% to -30%;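 also: plate controls were DMSO wells for no effect and wells without enzyme for full effect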
#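 Human LDH5 (2 nM) was incubated with 0.06 mM NADH and 0.2 mM pyruvate for 5 min at room temperature in Tris pH 7.4. Remaining NADH was coupled through diaphorase/resazurin, and resorufin fluorescence was read at 0 and 20 min.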
# ClpP mod = qHTS Assay for Activators of ClpP; ATP-dependent Clp protease proteolytic subunit (Bacillus subtilis (strain 168)), P80244; purified B. subtilis ClpP, FRET peptide cleavage, 20 min; Potency, µM (series often up to 57.5 µM), inactives show top-dose activity change, negative = active; 340,000 tested, 1.9% active; AID 651965, 2013; active = well fitted falling curve with a large enough effect; inconclusive = small, poorly fitted or top-dose-only effect; inactive = no such curve, though single readings can be large or run the other way; also: potency is read from the fitted curve at half-maximal effect; the source files actives as falling curves though it sought activators and does not explain the sign; nearly all actives have a fitted effect of over 65% in size
#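 FRET quenching reversal measured ClpP activation: 10 microg/mL B. subtilis ClpP at pH 8 with the FRET-FV decapeptide, read at 430 nm after 320 nm excitation. The 20-min minus 0-min signal was scaled between DMSO/no-enzyme wells and ADEP (5.8 microM final).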
# IDH1 R132H inh = qHTS for Inhibitors of mutant isocitrate dehydrogenase 1 (IDH1): qHTS; Isocitrate dehydrogenase [NADP] cytoplasmic (Homo sapiens), O75874; IDH1-R132H enzyme, NADPH consumption, diaphorase/resazurin fluorescence; Potency, µM (doses to about 76.6 µM), inactives show top-dose activity change, negative = inhibition, most hits filed as inhibitors; 390,000 tested, 0.093% active; also: potency is read from the fitted curve at half-maximal effect; % is scaled to controls: 0 for no effect and ±100 for the full control effect; nearly all actives have a fitted effect of over 65% in size
#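 IDH1-R132H (0.5 ug/mL dispensed) in pH 7.5 Tris buffer was preincubated 30 min with compound, then given a substrate mix of 0.016 mM NADPH and 2 mM alpha-KG for 80 min at room temperature; remaining NADPH was read by diaphorase/resazurin fluorescence.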
# An asterisk follows results filed as active; i = inactive; ? = inconclusive; . = no result given; [ ] = remark or other dose. The entries come from a sample that favours hits as a whole. Unless noted, calls follow the shape of the dose curve; as a rule, active = well fitted curve in the direction sought with a large enough effect; inconclusive = small, poorly fitted or top-dose-only effect, or another doubt; inactive = no such curve, though single readings can be large; an effect the other way counts as inactive or inconclusive.
SMILES,Mito fusion yeast,ASM inhibitor,RGS4 inh,LDHA block,ClpP mod,IDH1 R132H inh
CC(NC(=O)COC(=O)Cc1n[nH]c(=O)c2ccccc12)c1ccccc1 (stereo not drawn),.,.,.,2,.,.
COc1cccc(C(O)c2nc(/C=C/c3ccc(C(F)(F)F)cc3)cs2)c1 (stereo not drawn),.,.,.,4,28µM*,.
Nc1nc(N2CCCCC2)nc2ccccc12,10%,i,15%,-8,18µM*,12%
COc1ccc(NS(=O)(=O)c2cc(NC(=O)c3cncc(Br)c3)ccc2OC)cc1,.,-9%,5%,-6,28µM*,-4%
CCOc1ccc2ncc3c(-c4cccc(OC)c4)nn(-c4ccccc4)c3c2c1,.,.,-2%,1,10µM*,-10%
Cc1ccc(C(=O)Nc2c(C)cc(-c3ccc(Cl)cc3)oc2=O)cc1,7%,72%,-14%[11.4 µM],-5,14µM*,1%
O=C(NCc1cccc(C(F)(F)F)c1)NCc1coc(-c2cccs2)n1,.,.,.,-2,.,.
CCCN(CC1CC1)c1nc(N)c2c(N)nc(OC)cc2c1C#N,17%,40%,-3%[11.4 µM],20,25µM*,-6%
Cc1ccc(C2CC(c3cccs3)=NN2C(=O)CSc2nc(=O)n3ccc(C)cc3n2)cc1 (stereo not drawn),17%,.,.,.,.,.
CC(C)(C)C(=O)Nc1cccc(-c2nc3ccccc3[nH]2)c1,0%,1%,-8%,-4,?,3%
O=C(/C(C=Nc1ccc(F)cc1)=C(/O)c1ccco1)C(F)(F)F,2%,7%,-4%,3,25µM*,2%
O=C(O)c1nn(CC(=O)N2CCCC2)c(=O)c2ccccc12,.,.,.,-4,.,.
CCOC(=O)c1c(NC(=O)C2C3C=CC(C3)C2C(=O)O)sc2c1CCC(CC)C2 (stereo not drawn),-7%,-14%,-5%,3,25µM*,-1%
CCN(CC)CCOc1cc2c(nn1)Oc1ccccc1N2C,4%,451%,31%,-2,13µM*,0%
CCC(C(=O)OCC(=O)Nc1cc(Cl)ccc1Cl)c1ccccc1 (stereo not drawn),13%,-2%,19%,-2,25µM*,2%
COc1ccc(OC)c(NCc2nnc(-c3ccccc3)o2)c1,-1%,5%,4%,3,.,-6%
CC(NS(=O)(=O)c1ccc(C#N)cc1)c1cccs1 (stereo not drawn),.,.,.,-5,.,.
COc1ccc(-c2cc(C(F)(F)F)nc(SCCC(=O)N3CCN(C)CC3)n2)cc1,.,1%,12%[11.4 µM],-5,-2%,-9%
CSc1ccccc1C(=O)Nc1ccc(C)c(F)c1,.,.,.,-9,.,.
Cc1cc(C)c(C(N)=O)c(NCc2ccccc2C)n1,.,.,.,-1,.,.
COc1ccc(-n2c(SCC(=O)N/N=C(\C)c3cccnc3)nc3ccccc3c2=O)cc1,-3%,-2%,-19%,-4,32µM*,3%
O=C1NC(c2ccc(O)cc2)Nc2ccccc21 (stereo not drawn),0%,20%,0%,-2,?,7%
CCC(C)c1ccccc1NC(=O)COC(=O)c1ccc2c(c1)S(=O)(=O)c1ccccc1C2=O (stereo not drawn),-12%,-9%,-5%,-4,22µM*,13%
COC(=O)c1ccccc1NC(=O)N[C@@H](C)C(=O)OC,-5%,1%,5%,-9,28µM*,-1%
CCN(CC)S(=O)(=O)c1ccc(-c2nc(C#N)c(NCCN(C)C)o2)cc1,.,.,.,-4,.,.
SMILES,Mito fusion yeast,ASM inhibitor,RGS4 inh,LDHA block,ClpP mod,IDH1 R132H inh
CCOC(=O)c1[nH]c2cc(OC)c(OC)cc2c1NC(=O)C(C)N1CCN(Cc2ccccc2)CC1 (stereo not drawn),0%,2%,-18%,3,32µM*,9%
CCOc1cc(S(=O)(=O)NCCc2ccccc2C)c(OCC)cc1-n1cnnn1,0%,-3%,14%,-1,32µM*,3%
O=C(Nc1ccon1)C1CCN(S(=O)(=O)c2cccs2)CC1,-1%,9%,-58%[11.4 µM],-4,25µM*,2%
COc1ccc(CC(=O)NCc2ccccc2)cc1S(=O)(=O)N1CCOCC1,0%,4%,15%,-6,0%,-2%
CCOC(=O)N1CCN(S(=O)(=O)c2ccc(C(=O)Nc3ccc4c(c3)C(=O)NC4=O)cc2)CC1,0%,228%,-16%,0,20µM*,10%
CCOc1cc(C2C3=C(CCCC3=O)OC3=C2C(=O)CCC3)cc(Br)c1OCC(=O)O,.,.,.,-33*,.,.
CC(NC(=O)C1=CC=CN2CCS(=O)(=O)N=C12)c1ccc(Cl)cc1Cl (stereo not drawn),-8%,24%,-14%,-8,25µM*,-6%
CCOc1ccc(OCCn2c(CN3CCOCC3)nc3scc(-c4cccs4)c3c2=O)cc1,.,.,.,-1,.,.
CC(C)C(OC(=O)c1oc2ccccc2c1CSC1CCCCC1)C(=O)NC(N)=O (stereo not drawn),3%,.,.,.,.,.
O=c1nc2n(Cc3ccccc3)c3ccccc3cc-2c(=O)[nH]1,1%,.,.,.,.,.
Cc1cc(Br)ccc1NC(=O)CN(C)C(=O)CSC(=S)N1CCCC1,-5%,2%,?,2,3.2µM*,-2%
Cc1ccccc1-c1noc(CN2CCC(O)CC2)n1,.,.,.,-12,.,.
COc1ccc(NC(=O)C2(c3ccc(C)cc3)CCCC2)cc1,.,.,.,0,.,.
CCOc1ccccc1CNC(=O)c1cnc2sc(N(CC)CC)nn2c1=O,.,.,18%,-16,8.9µM*,-14%
CC(C)c1ccc(CNCC(O)c2ccccc2)cc1 (stereo not drawn),.,.,.,9,.,.
O=C(CNc1nnc(-c2ccc([S+](=O)([O-])N3CCCC3)cc2)n1-c1ccccc1)Nc1ccc(C(=O)O)cc1,.,.,.,-7,.,.
CCc1ccc(NC(=O)Nc2ccc3sc(NC(C)=O)nc3c2)cc1,.,.,.,8,.,.
COCCOc1ccc(C(F)(F)F)cc1NC(=O)c1ccccc1F,6%,3%,7%,-5,25µM*,7%
